Measurements: ChEMBL document CHEMBL4888484, “Replenishing the malaria drug discovery pipeline: Screening and hit evaluation of the MMV Hit Generation Library 1 (HGL1) against asexual blood stage Plasmodium falciparum ,using a nano luciferase reporter read-out” (2022)
In all, about 4,800 compounds went through this assay and about 410 (8.5%) showed an effect of 50% or more. What follows is part of a selection rich in strong results, with near analogues and random picks from the rest.

test system: Plasmodium falciparum; assay: Confirmatory screen in NF54 pLDH assay, in single point, at 2uM, 72h; assay type: functional, Erythrocyte; details: timepoint 72 hour

| SMILES | % Inhibition |
| --- | --- |
| Cc1ccnc(-n2nccc2NC(=O)[C@H](C)Oc2ccccc2)c1 | 0% |
| CCc1cccc(NC(=O)Cn2ccc3ccc(-c4nnc(C)o4)cc32)c1 | 89% |
| COc1cc(=O)c(C(=O)NCCN2CCCCC2)nn1-c1ccc(F)cc1 | 0% |
| COCc1cc2nn(CC(=O)Nc3ccc(F)c(F)c3)c(=O)n2c(-c2ccccc2)n1 | -15% |
| Cn1cc(-c2ccc(Cl)cc2)c2ncn(CC(=O)Nc3cccc(Cl)c3)c(=O)c21 | -1% |
| Cc1ncsc1C(=O)N1CCC2(CCCCC2)C1 | -22% |
| Cc1cc(Br)c2c(c1)C(O)(N1CCCC(C)C1)C(=O)N2 (stereo not drawn) | 9% |
| CCc1sc(N(C(=O)Cc2ccccc2)c2ccc(C)cc2C)nc1-c1ccc(Cl)cc1 | 12% |
| Cc1nn(CCOc2ccccc2)c(=O)n1-c1ccc(C(C)C)cc1 | 14% |
| O=C(O)c1cc(-c2ccc3c(c2)OCCO3)nc2c(Br)cc(Br)cc12 | 3% |
| Cc1ccnc2nc(C(=O)N(CC3CC3)CC(F)(F)F)nn12 | 10% |
| O=C(O)C[C@H](NC(=O)c1cscn1)c1ccc(Cl)s1 | -23% |
| O=S1(=O)CCN(C2CCN(Cc3c(F)cccc3F)CC2)CC1 | 14% |
| Cc1ccc2c(c1)CCCN2S(=O)(=O)c1ccc2ccccc2c1 | -7% |
| CN(C)CCN(C)c1ccc(Br)cc1NCc1cncn1C | 39% |
| CCCCCc1c(C)nc2[nH]n(-c3ccccc3)c(=O)c2c1O | -22% |
| CCOc1cc(CNC2CCN(C(C)=O)CC2)ccc1OCc1c(F)cccc1Cl | 13% |
| Cc1cc2c(OC[C@@H](O)CN3CCOCC3)cccc2[nH]1 | -7% |
| CN1CCN(C(=O)CNC(=O)c2cccc(Cl)c2)CC1 | 8% |
| Cc1ccc(NC(=O)Nc2cccc(-c3ccc(N4CCN(C)CC4)nn3)c2)cc1C | 13% |
| CCCc1nnc(N(Cn2nnc3ccccc32)C(=O)CN2CCOCC2)s1 | 2% |
| Cc1cc(NC(=O)c2ccccn2)n(-c2nc3ccccc3o2)n1 | 93% |
| Cc1oc(-c2ccc(C(=O)Nc3cccc(Cl)c3C)cc2)nc1COc1ccccc1 | 9% |
| O=S(=O)(NC1CC(c2ccc(F)c(Cl)c2)C1)C1CC1 (stereo not drawn) | 7% |
| Cc1cc(C(=O)Nc2ccc3ccccc3c2)co1 | -3% |
| COc1ccc2c(/C=C/c3cc[n+](C)cc3)cn(Cc3ccccc3)c2c1 | 62% |

| SMILES | % Inhibition |
| --- | --- |
| COc1cc(N)c(NC(C)=O)cc1Cl | 7% |
| COc1ccc(-n2ncc(Oc3cccc(C)c3)c(Nc3cccc(C(=O)NCc4ccc(F)cc4)c3)c2=O)cc1 | 30% |
| C[C@H]1CCC[C@@H](NCCc2ccccc2)CCC/C=C/c2cc(O)cc(O)c2C(=O)O1 | 72% |
| Cc1ccc(NC(=N)NC2=N[C@@H](CC(=O)Nc3cccc(C(F)(F)F)c3)C(=O)N2)cc1 | -10% |
| Cc1nc(-c2ccccc2)cc2nn(CC(=O)NC3CCCCC3)c(=O)n12 | -8% |
| Cc1ccc(N(C)CC(=O)N2CCC2)c(Br)c1 | -7% |
| O=C1CCN(C(=O)COc2ccc(-c3ccccc3)cc2Cl)CCN1 | -12% |
| Cc1cc(N(CCO)C2CC2)nc(C2CC2)n1 | -18% |
| Cc1ccccc1CN(Cc1ccccn1)Cc1ccnn1C | -5% |
| CCn1cc(C(=O)Nc2n[nH]c3ccc(C(F)(F)F)cc23)cn1 | -4% |
| O=C(NC1CCCNC1=O)NC1CCCC1c1ccc(Cl)cc1 (stereo not drawn) | 10% |
| CC(=O)N1CCn2c(nnc2[C@@H]2CCCN2S(=O)(=O)c2cc(F)ccc2F)C1 | 3% |
| Cc1cc(-c2cncc(CN3CCCCC3)c2)ccc1F | 8% |
| COc1ccc(CNc2nc(-c3nnc(-c4ccccc4)o3)nc3ccccc23)cc1 | -3% |
| COCc1nsc(N2CCC(c3c(F)cccc3F)CC2)n1 | 7% |
| Cc1cccc(-n2c(=O)[nH]c3nc(NCCN(C)C)ncc3c2=O)c1C | 8% |
| CN(C)c1cc(C(=O)N2CCOC3CCCCC32)ccn1 (stereo not drawn) | 3% |
| CN1CCN(c2nc(O)c3c(n2)NC(=O)C[C@H]3c2c(F)cccc2F)CC1 | 0% |
| COc1nc(N2[C@@H]3CC[C@H]2C[C@@H](OC)C3)ncc1F | 52% |
| Cn1nc(C2CC2)c2c(C(F)F)cc(-c3ccc4c(c3)OCO4)nc21 | 2% |
| COc1cc(C)c2[nH]c3c(c(=O)c2c1)CN(CC(=O)Nc1ccc(C)c(F)c1)CC3 | 8% |
| CC[C@@H](Cc1ccccc1Br)C(=O)NCCC(N)=O | -6% |
| N#Cc1cc(N2CCc3ccccc3C2)nc2ccccc12 | 8% |
| COc1ccccc1C1c2[nH]c3ccccc3c2C[C@H]2C(=O)N(CC(O)c3ccccc3)CC(=O)N12 (stereo partly drawn) | 12% |
| O=C(Nc1ccccc1Cl)Nc1cccc2c(-c3ccccc3)c(C(=O)N3CCOCC3)[nH]c12 | 12% |
| COc1ccc(S(=O)(=O)N2CCN(S(=O)(=O)c3ccc(OC)cc3)C2)cc1 | -2% |

| SMILES | % Inhibition |
| --- | --- |
| O=C(CC1CCOCC1)NCc1ccccn1 | -24% |
| O=c1[nH]c2ccccc2nc1-c1cc(Br)ccc1NS(=O)(=O)c1cccc2nsnc12 | 3% |
| COc1cccc(NC(=O)c2ccc3c(c2)N(C)[C@@H]2CCCCCN2C3=O)c1 | 9% |
| Cc1ccc[n+](Cc2ccc3ccccc3n2)c1 | 53% |
| CCN(CC)c1ccc(C(=O)C(F)(F)F)c(O)c1 | 0% |
| COc1ccc(Cl)cc1NC(=O)Cc1c(C)nc2nc(-c3ccccc3C)nn2c1C | 6% |
| NC(=O)[C@H]1CCCN(c2ccnc(C(=O)NCc3ccccc3)c2)C1 | 4% |
| C=C1C(C)C2C(Cc3c[nH]c4ccccc34)NC(=O)C23C(=O)CC(O)C(O)CC(C)C/C=C/C3C1O (stereo not drawn) | 65% |
| O=C(CCc1nc2ccccc2c(=O)[nH]1)Nc1ccc(-n2cnnn2)cc1 | 6% |
| O=C(NCc1ccc2c(c1)OCO2)C(F)(F)C(F)(F)C(F)(F)C(F)(F)C(=O)NCc1ccc2c(c1)OCO2 | -19% |
| CCc1ncsc1C(=O)OCC1(C#N)CCOCC1 | -2% |
| CC(C)C(CNCc1nnn(C)n1)C(C)C | 11% |
| Cc1nc(N2CCC(c3nc(-c4ccccc4)no3)CC2)c2c(C)noc2n1 | 9% |
| Cc1noc(Cl)c1CC(=O)N1CCCC(C)(C)CC1 | 20% |
| Cc1cc(N)n(-c2nc(-c3ccccc3)cc(=O)[nH]2)n1 | -1% |
| COC1(CNC(=O)C[C@H](O)c2ccccc2)CCC1 | -2% |
| NS(=O)(=O)N1CCN(Cc2ccn(C3CCCC3)n2)CC1 | 9% |
| Cc1nsc2ncn(C[C@H](O)COCc3ccco3)c(=O)c12 | 8% |
| COc1ccc(-c2c(C(F)(F)F)n[nH]c2-c2ccc(OCc3ccccc3F)cc2O)cc1 | 91% |
| C[C@@H](C(=O)N1CCN(C/C=C/c2ccccc2)CC1)N1Cc2ccccc2C1=O | 0% |
| Cc1cccc(C)c1OCC(C)NC(=O)N1CCCC(CS(C)(=O)=O)C1 (stereo not drawn) | -20% |
| COc1ccc(NC(=O)CCC(=O)NCc2ccco2)cc1 | 15% |
| Cc1cc2nc(C)c(=O)n(Cc3ccc(C(=O)N4CCC(Cc5ccccc5)CC4)cc3)c2cc1C | 12% |
| Cc1cnc(CC[C@H]2CCCN2C(=O)CCCc2ccccc2)n1C | 10% |
| O=C(Cn1c(Cc2ccc(Cl)cc2)nc2ccccc21)Nc1ccccc1 | 9% |
| Cc1ccc(NC(=O)c2c(C)nc3sc(C(=O)NCc4ccccc4)c(N)c3c2-c2ccccc2Cl)c(C)c1 | 87% |

| SMILES | % Inhibition |
| --- | --- |
| Cc1ccc(Cl)cc1N1CCN(C(=O)c2ccc3noc(-c4ccc(F)cc4)c3c2)CC1 | -13% |
| N[C@H]1C[C@H](c2cc(NCCCc3cccnc3)nc(C3CC3)n2)C1 | 77% |
| CC(C)(C)n1nc2nc(NCCN3CCCCC3)nc(-c3ccc(F)c(Cl)c3)c2c1N | 76% |
| CC(C)C(=O)N1CC[C@H](CC(=O)NCc2ccncc2)C1 | 5% |
| COc1ccc(C(=O)n2[nH]c(=O)c(CCO)c2C)cc1 | 5% |
| Cc1ccc(O)c(CNc2ccc3c(c2)OCC3(C)C)n1 | -19% |
| CC(C)(C)CC(=O)Nc1ccccc1C(N)=O | 13% |
| Cc1nn(C)c(N)c1C(=O)N(C1CCC1)C1CCC1 | -16% |
| CCn1c(=O)c(N2CCN(C(=O)Nc3ccc(OC)cc3OC)CC2)nc2cccnc21 | -17% |
| N#CC1(c2ccccc2)c2ccccc2C(=O)c2ccccc21 | -4% |
| COc1cc(N2CCn3c(nc4cc(Cl)ccc43)C2)ccc1NC(=O)C1CCCCC1 | -13% |
| CC(C)N1CCN(C(=O)CN2N=C(c3nc(-c4ccccc4)no3)CCC2=O)CC1 | 2% |
| CCN(C(=O)[C@H]1CCOC1)c1ccc(C(F)(F)F)cc1 | 5% |
| CCC(C)(C)N(C)C(=O)c1ccccc1Cl | -1% |
| FC(F)Oc1ccc(-c2c[n+](-c3cccc(C(F)(F)F)c3)c3n2CCCCC3)cc1 | 42% |
| Cc1ccc(CCNC(=O)c2ccc(-c3nc(CS(=O)(=O)c4ccc(C)cc4)c(C)o3)cc2)cc1 | -23% |
| Brc1cc(Br)c2nc(-c3cnccn3)ccc2c1 | 14% |
| Cc1nn(-c2nc3ccccc3[nH]2)c2c1[C@@H](c1cccnc1)CC(=O)N2 | 79% |
| CC1CCCN(c2nc(O)c3c(n2)NC(=O)CC3c2cccc(C(F)(F)F)c2)C1 (stereo not drawn) | 9% |
| O=C(Cc1ccc(F)cc1)N[C@H](c1ccccc1)C1CC1 | 2% |
| COc1cccc(NC(=O)N2C[C@@H]3C[C@H](NS(C)(=O)=O)[C@H]2C3)c1 | 8% |
| Cc1cc(=O)[nH]c(-n2nc(C3CC3)cc2NC(=O)C(C)(C)Oc2ccc(Cl)cc2)n1 | 82% |
| COc1ccc2cc3n(c2c1)C[C@](C(=O)NC1CCCCCC1)(c1ccccc1)N(Cc1ccc(OC(C)C)cc1)C3=O | -23% |
| COc1cc(C)sc1C(=O)NCc1csc(=O)[nH]1 | -7% |
| COc1cccc(CNCCCN2CCOCC2)c1OCc1ccc(Cl)cc1Cl | 12% |
